About 83,000 compounds went through this panel and 20% of them were active in at least one assay; those are over-represented in the sample as a whole.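 Interpretation: 100, growth as untreated; towards 0, rising growth inhibition; 0, no net growth; 0 to -100, cell death. Compounds scoring below 10 were considered active.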 Calls of active or inactive are those of the source.

The assay relates to NCI-H522 lung. Briefly: NCI-60 one-dose screen, 48 h (100 = growth as untreated, 0 = no growth, -100 = all killed). Conditions: 10 µM unless noted. Here is the method:
Growth inhibition of the NCI-H522 human Non-Small Cell Lung tumor cell line is measured as a screen for anti-cancer activity. Cells are grown in 96 well plates and exposed to the test compound for 48 hours. Compounds are tested at a single concentration, which is 10^-5 M for most compounds. The reported endpoint is percent growth (GI% or GIPRCNT), where numbers from 0 - 100% represent growth inhibition, and numbers from -100% - 0 represent cell death. For example, a value of 40 represents 60% growth inhibition. A value of 0 means no net growth occurred over the course of the experiment. A value of -40 indicates 40% of cells at the beginning of the experiment died by the end of the experiment. A value of -100 means all cells are dead at the end of the experiment.
NCI-60 Human Tumor Cell Lines Screen was performed using the standard one-dose NCI protocol, which is described in more detail at https://dtp.cancer.gov/discovery_development/nci-60/default.htm.
Compounds with GIPRCNT values below 10 were considered active. Activity score was based on GIPRCNT using the following formula: […]
Score is 0 for GIPRCNT values of 100 or above, 50 for GIPRCNT values of 0, and 100 for GIPRCNT values of -100.
`CN1C(=O)NC(c2ccc(Cl)cc2)(c2ccc(Cl)cc2)C1=O`: the growth is 108% (inactive).
Regarding `O=[N+]([O-])c1c(O)c(CNCCCO)cc(CNCCCO)c1O`, the growth was 121% (inactive).
In the case of `Cc1cccc2ccccc12` it was 97.3% (inactive).
To `Cc1ccc(C(C)C)c(OCC(=O)O)c1` belongs 111% (inactive).
To `O=C(OCc1ccccc1)n1nnc2ccccc21` belongs 100% (inactive).
`CC(=O)NC(CCC(=O)c1ccccc1)C(=O)O` (stereo not given): the growth is 90.2% (inactive).
Consider `C=CC1=NC(C)(C)CC(C)O1` (stereo not given), for which the growth is 97.5% (inactive).
To `Cn1/c(=N\N=C\c2ccccc2OCCO)sc2ccccc21` belongs 90% (inactive).
To `COc1cccc(N=CNc2cccc(OC)c2)c1` belongs 85.6% (inactive).
For `COc1ccc2c(ccc[n+]2C)c1`, the growth is 54.7% (inactive).
To `CCN(C(=O)Nc1ccccc1Cl)c1ccccc1` belongs 106% (inactive).
To `C[n+]1c(/C=C\C=C\N2CCCCC2)sc2ccccc21` belongs -49.3% (active); to `CC(=O)c1cccc(N(C)S(=O)(=O)c2ccc(C)cc2)c1`, 82.9% (inactive).
To `CCNC(=O)OCCc1c2ccccc2nc2ccccc12` belongs 94.3% (inactive).
Take `C=C1C(=O)C2CCN1CC2`: the growth was -53.8% (active).
With `CCOC(=O)CNC`, the growth was 123% (inactive).
In the case of `Cc1cc(=O)n(Nc2ccccc2)c(O)c1C#N` it was 100% (inactive); in that of `Nc1nc(Cl)cc(Cl)n1`, 81.9% (inactive); in that of `CCCCc1ccc2nc(NC(=O)OC)[nH]c2c1`, -9.52% (active).
In the case of `CC(=O)OC/C(C)=C\CC(C)COC(C)=O` (stereo not given) it was 110% (inactive).
Consider `NNC(=O)CCCCl`, for which the growth was 104% (inactive).
In the case of `CCC(=O)Oc1ccc2ccccc2c1` it was 99.5% (inactive); in that of `ClCC(Cl)C1CCC(Cl)C(Cl)C1` (stereo not given), 102% (inactive).
In the case of `NC(=S)N/N=C/c1ccc(Cl)cc1` it was 87.8% (inactive); in that of `CN(C(=S)S(=O)(=O)C12CC3CC(CC(C3)C1)C2)c1ccccc1`, 46.1% (inactive).
In the case of `OCc1cccnc1` it was 108% (inactive); in that of `Cc1ccc(/C=N/NC(N)=S)s1`, 105% (inactive); in that of `CCCCCCCCCCCCCCCCCC(=O)NCCNC(=O)CCCCCCCCCCCCCCCCC`, 98.7% (inactive).
For the compound `CCOC(=O)c1cc(C)[nH]c(=O)c1C#N`, the growth is 74.4% (inactive).
To `CN=S(=O)(OCCCCCOS(=O)(=NC)c1ccc(C)cc1)c1ccc(C)cc1` (stereo not given) belongs 116% (inactive); to `Nc1ncc([N+](=O)[O-])cn1`, 71.2% (inactive).
To `CC1CCC(C(C)(C)[N+](C)(C)C)CC1` (stereo not given) belongs 106% (inactive).
In the case of `O=S(=O)(O)C(C(I)I)S(=O)(=O)O`, the growth is 108% (inactive).
To `O=C(NCCc1ccccc1)/C(=C\c1ccc(Cl)cc1Cl)NC(=O)c1ccccc1` belongs 90% (inactive); to `O=[N+]([O-])c1c(Cl)ncnc1Cl`, 97.3% (inactive).
In the case of `C[n+]1cc2cc3c(cc2c2ccccc21)OCO3` it was 30.8% (inactive); in that of `O=c1cc(Cl)nc2ccccn12`, 99.7% (inactive).
To `C=C(c1ccc(N(C)C)cc1)c1ccc(N(C)C)cc1` belongs -28.6% (active).
For `Cc1ccc2nc(-c3ccc(N=Cc4ccccc4O)cc3)sc2c1`, the growth was 61.3% (inactive).
On to `Clc1ccc(/C=C/c2ccccn2)cc1`, for which the growth is 87.1% (inactive).

The values are drawn from PubChem BioAssay (NCI).
